Consider 15 compounds from PubChem BioAssay (NCATS).

Results filed as inconclusive are left out. A call without a number means that no potency is given here. The source made the active and inactive calls. The call rests on the fitted dose curve; in most records, active means well fitted curve in the direction sought with a large enough effect; inconclusive means small, poorly fitted or top-dose-only effect, or another doubt; inactive means no such curve, though single readings can be large; an effect the other way counts as inactive or inconclusive.

The target in assay [1] is Aldehyde dehydrogenase, mitochondrial (Homo sapiens) (UniProt P05091). The assay can be described thus: qHTS for Inhibitors of the Aldehyde Dehydrogenase Family (ALDH2) Primary screen (AID 2061308). Further: nearly all actives have a fitted effect of over 55% in size. The following applies: ALDH2 enzyme inhibition qHTS, 1536-well; series mostly up to 56 µM.
Assay [2] addresses Retinaldehyde dehydrogenase 3 (Homo sapiens) (UniProt P47895). The assay can be described thus: qHTS for Inhibitors of the Aldehyde Dehydrogenase Family (ALDH1A3) Primary screen (AID 2061315). The note with it: ALDH inhibition qHTS; series mostly up to 56 µM.

Turning to `COc1cccc(-c2ccc(-c3nc4ccccc4c(=O)[nH]3)o2)c1`, the Potency entry in assay [1] and in assay [2] was “inactive” throughout.
Consider `CCOC(=O)C1CCN(C(=O)C(C)(C)NC(=O)Nc2cccc(OC)c2)CC1`, for which the Potency entry in assay [1] and in assay [2] was “inactive” each time.
As to `O=S(=O)(c1ccc2nc(Cl)c(Cl)nc2c1)N1CCN(S(=O)(=O)c2c(F)cccc2F)CC1`, the Potency entry in assay [1] and in assay [2] was “inactive” throughout.
On to `Cc1cc(NS(=O)(=O)c2ccc(NC(=O)Cc3ccc(Cl)c(F)c3)cc2)no1`, for which the Potency result in assay [1] and in assay [2] was “inactive” in each case.
Take `Cc1ccc(CNc2ncc(N3CCCCC3)cn2)cc1`: the Potency result in assay [1] and in assay [2] was “inactive” in each case.
As to `COc1ccc(C2=Nn3c(nnc3-c3ccccc3F)SC2)cc1OC1CCOC1` (stereo not given), the Potency result in assay [1] and in assay [2] was “inactive” each time.
Regarding `Oc1cccc2c(-c3nn[nH]n3)ccnc12`, the Potency entry in assay [1] and in assay [2] was “inactive” each time.
For `O=C(NC1CCCc2c1cnn2-c1ccc(F)cc1F)c1ccn[nH]1` (stereo not given), the Potency result in assay [1] and in assay [2] was “inactive” throughout.
As to `COc1cc(-c2nc(Nc3ccc(F)c(F)c3)c3ccccc3n2)cc(OC)n1`, the Potency entry in assay [1] and in assay [2] was “inactive” each time.
As to `FC(F)(F)c1ccc(-c2nc(NCc3ccc(-c4cccnc4)cc3)c3ccccc3n2)cc1`, the Potency result in assay [1] and in assay [2] was “inactive” throughout.
Regarding `COc1ccc(N2C[C@]34C=C[C@H](O3)C(C(=O)O)C4C2=O)cc1OC` (stereo not given in full), the Potency entry in assay [1] and in assay [2] was “inactive” each time.
`Cc1cccc(S(=O)(=O)Nc2cnccc2C(=O)Nc2nc(-c3ccccc3)cs2)c1`: the Potency result in assay [1] and in assay [2] was “inactive” throughout.
As to `CC(C)C(OC(=O)CNC(=O)c1ccccc1)C(=O)Nc1cc(C(F)(F)F)ccc1Cl` (stereo not given), the Potency result in assay [1] and in assay [2] was “inactive” throughout.
On to `Cc1ccc2oc(NC3=NC(c4[nH]ncc4Cl)C4=C(CCCC4=O)N3)nc2c1` (stereo not given), for which the Potency entry in assay [1] and in assay [2] was “inactive” each time.
Consider `Cn1ccc2cc(-c3ccc4ncnc(NCc5cccc(F)c5)c4c3)ccc21`, for which the Potency result in assay [1] and in assay [2] was “inactive” each time.
